Measurements published in article PMC11006913.
Where a chain is given by its changes, count along the chain named.

Key:
Experiment in all cases: PBM; 200 nM protein, PBS
Conditions in all cases: dsDNA, one strand shown
NKX2-4 [1] = biological target: T1, NKX2-4 (Homo sapiens, UniProt Q9H2Z4 175-261, P217L)
T1 sequence: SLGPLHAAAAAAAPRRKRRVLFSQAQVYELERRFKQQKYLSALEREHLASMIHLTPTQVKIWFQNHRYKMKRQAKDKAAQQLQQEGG

HOXC9 [2] = biological target: HOXC9 (Homo sapiens, UniProt P31274 178-260, K195R)
NKX2-4 [3] = biological target: T2, NKX2-4 (Homo sapiens, UniProt Q9H2Z4 175-261, T231S)
T2 sequence: T1 sequence with L43P, T57S

NKX2-4 [4] = biological target: T3, NKX2-4 (Homo sapiens, UniProt Q9H2Z4 175-261)
T3 sequence: T1 sequence with L43P

HOXC9 [5] = biological target: HOXC9 (Homo sapiens, UniProt P31274 178-260)
Chain of HOXC9 (Homo sapiens, UniProt P31274 178-260) (P31274 178-260): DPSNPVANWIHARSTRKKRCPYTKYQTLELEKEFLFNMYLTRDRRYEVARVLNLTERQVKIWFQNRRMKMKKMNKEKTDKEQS

PITX2 = PITX2 (Homo sapiens, UniProt Q99697 72-157)
HOXC9 [6] = biological target: HOXC9 (Homo sapiens, UniProt P31274 178-260, R193K)
Chain of HOXC9 (Homo sapiens, UniProt P31274 178-260, R193K) (P31274 178-260 R193K): as the sequence (P31274 178-260) above, with R16K counted along it

NKX2-4 [7] = biological target: T4, NKX2-4 (Homo sapiens, UniProt Q9H2Z4 175-261, R246Q)
T4 sequence: T1 sequence with L43P, R72Q

HOXC9 [8] = biological target: HOXC9 (Homo sapiens, UniProt P31274 178-260, R222W)
Chain of HOXC9 (Homo sapiens, UniProt P31274 178-260, R222W) (P31274 178-260 R222W): as the sequence (P31274 178-260) above, with R45W counted along it

HOXB6 [9] = biological target: HOXB6 (Homo sapiens, UniProt P17509 132-218, K202E)
Chain of HOXB6 (Homo sapiens, UniProt P17509 132-218, K202E) (P17509 132-218 K202E): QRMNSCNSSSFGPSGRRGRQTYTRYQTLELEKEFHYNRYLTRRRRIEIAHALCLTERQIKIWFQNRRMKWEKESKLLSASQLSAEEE

HOXB6 [10] = biological target: HOXB6 (Homo sapiens, UniProt P17509 132-218)
Chain of HOXB6 (Homo sapiens, UniProt P17509 132-218) (P17509 132-218): as the sequence (P17509 132-218 K202E) above, with E71K counted along it

NKX2-6 = biological target: T5, NKX2-6 (Homo sapiens, UniProt A6NCS4 118-204, R150C)
T5 sequence: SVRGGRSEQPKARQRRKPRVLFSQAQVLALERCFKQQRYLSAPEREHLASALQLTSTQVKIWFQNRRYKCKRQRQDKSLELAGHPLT

HOXA2 [11] = biological target: HOXA2 (Homo sapiens, UniProt O43364 129-215, R185T)
Chain of HOXA2 (Homo sapiens, UniProt O43364 129-215, R185T) (O43364 129-215 R185T): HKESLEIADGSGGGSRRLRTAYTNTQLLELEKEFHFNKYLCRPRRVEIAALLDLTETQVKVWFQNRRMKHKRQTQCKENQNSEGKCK

HOXA2 [12] = biological target: HOXA2 (Homo sapiens, UniProt O43364 129-215, R185K)
Chain of HOXA2 (Homo sapiens, UniProt O43364 129-215, R185K) (O43364 129-215 R185K): as the sequence (O43364 129-215 R185T) above, with T57K counted along it

HOXA2 [13] = biological target: HOXA2 (Homo sapiens, UniProt O43364 129-215, Y150S)
Chain of HOXA2 (Homo sapiens, UniProt O43364 129-215, Y150S) (O43364 129-215 Y150S): as the sequence (O43364 129-215 R185T) above, with Y22S, T57R counted along it

HOXA2 [14] = biological target: HOXA2 (Homo sapiens, UniProt O43364 129-215)
Chain of HOXA2 (Homo sapiens, UniProt O43364 129-215) (O43364 129-215): as the sequence (O43364 129-215 R185T) above, with T57R counted along it

MSX2 [15] = biological target: MSX2 (Homo sapiens, UniProt P35548 130-214, R199I)
Chain of MSX2 (Homo sapiens, UniProt P35548 130-214, R199I) (P35548 130-214 R199I): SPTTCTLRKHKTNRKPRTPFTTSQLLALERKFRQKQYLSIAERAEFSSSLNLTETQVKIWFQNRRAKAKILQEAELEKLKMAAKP

ALX1 [16] = biological target: ALX1 (Homo sapiens, UniProt Q15699 118-204, L144V)
Chain of ALX1 (Homo sapiens, UniProt Q15699 118-204, L144V) (Q15699 118-204 L144V): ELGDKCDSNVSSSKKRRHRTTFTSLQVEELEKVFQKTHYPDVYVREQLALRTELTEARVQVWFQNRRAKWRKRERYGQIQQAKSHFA

ALX1 [17] = biological target: ALX1 (Homo sapiens, UniProt Q15699 118-204, L144R)
Chain of ALX1 (Homo sapiens, UniProt Q15699 118-204, L144R) (Q15699 118-204 L144R): as the sequence (Q15699 118-204 L144V) above, with V27R counted along it

MSX2 [18] = biological target: MSX2 (Homo sapiens, UniProt P35548 130-214)
Chain of MSX2 (Homo sapiens, UniProt P35548 130-214) (P35548 130-214): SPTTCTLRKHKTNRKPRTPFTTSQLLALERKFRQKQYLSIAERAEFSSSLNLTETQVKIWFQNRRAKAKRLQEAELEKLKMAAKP

MSX2 [19] = biological target: MSX2 (Homo sapiens, UniProt P35548 130-214, F161Y)
Chain of MSX2 (Homo sapiens, UniProt P35548 130-214, F161Y) (P35548 130-214 F161Y): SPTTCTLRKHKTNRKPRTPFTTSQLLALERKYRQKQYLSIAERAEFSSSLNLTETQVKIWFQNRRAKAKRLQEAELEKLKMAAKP

ALX1 [20] = biological target: ALX1 (Homo sapiens, UniProt Q15699 118-204)
Chain of ALX1 (Homo sapiens, UniProt Q15699 118-204) (Q15699 118-204): as the sequence (Q15699 118-204 L144V) above, with V27L counted along it

Chain of HOXC9 (Homo sapiens, UniProt P31274 178-260, K195R) (P31274 178-260 K195R): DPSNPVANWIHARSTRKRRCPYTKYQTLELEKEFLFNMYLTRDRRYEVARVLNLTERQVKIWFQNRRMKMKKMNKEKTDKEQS

CGCGCCCG
binding signal (NKX2-4 [1]): 9.29 upbm affinity estimate (log intensity, higher = more binding, comparable within an allelic series) | binding signal (HOXC9 [2]): 9.51 upbm affinity estimate (log intensity, higher = more binding, comparable within an allelic series) | binding signal (NKX2-4 [3]): 9.29 upbm affinity estimate (log intensity, higher = more binding, comparable within an allelic series) | binding signal (NKX2-4 [4]): 9.39 upbm affinity estimate (log intensity, higher = more binding, comparable within an allelic series) | binding signal (HOXC9 [5]): 9.64 upbm affinity estimate (log intensity, higher = more binding, comparable within an allelic series) | binding signal (PITX2): 7.51 upbm affinity estimate (log intensity, higher = more binding, comparable within an allelic series) | binding signal (HOXC9 [6]): 9.54 upbm affinity estimate (log intensity, higher = more binding, comparable within an allelic series) | binding signal (NKX2-4 [7]): 9.3 upbm affinity estimate (log intensity, higher = more binding, comparable within an allelic series) | binding signal (HOXC9 [8]): 9.66 upbm affinity estimate (log intensity, higher = more binding, comparable within an allelic series)

CCAGGCTC
binding signal (NKX2-4 [1]): 9.76 upbm affinity estimate (log intensity, higher = more binding, comparable within an allelic series) | binding signal (NKX2-4 [3]): 9.75 upbm affinity estimate (log intensity, higher = more binding, comparable within an allelic series) | binding signal (NKX2-4 [4]): 9.7 upbm affinity estimate (log intensity, higher = more binding, comparable within an allelic series) | binding signal (HOXB6 [9]): 9.08 upbm affinity estimate (log intensity, higher = more binding, comparable within an allelic series) | binding signal (NKX2-4 [7]): 9.86 upbm affinity estimate (log intensity, higher = more binding, comparable within an allelic series) | binding signal (HOXB6 [10]): 9.18 upbm affinity estimate (log intensity, higher = more binding, comparable within an allelic series)

ACGAGTAT
binding signal (NKX2-4 [1]): 11.5 upbm affinity estimate (log intensity, higher = more binding, comparable within an allelic series) | binding signal (NKX2-4 [3]): 11.7 upbm affinity estimate (log intensity, higher = more binding, comparable within an allelic series) | binding signal (NKX2-4 [4]): 11.4 upbm affinity estimate (log intensity, higher = more binding, comparable within an allelic series) | binding signal (NKX2-4 [7]): 11.6 upbm affinity estimate (log intensity, higher = more binding, comparable within an allelic series)

ACCCTTAC
binding signal (NKX2-4 [1]): 11.5 upbm affinity estimate (log intensity, higher = more binding, comparable within an allelic series) | binding signal (NKX2-4 [3]): 11.7 upbm affinity estimate (log intensity, higher = more binding, comparable within an allelic series) | binding signal (NKX2-4 [4]): 11.4 upbm affinity estimate (log intensity, higher = more binding, comparable within an allelic series)

CAAGTGCA
binding signal (NKX2-4 [1]): 12.1 upbm affinity estimate (log intensity, higher = more binding, comparable within an allelic series) | binding signal (NKX2-4 [3]): 12.5 upbm affinity estimate (log intensity, higher = more binding, comparable within an allelic series) | binding signal (NKX2-4 [4]): 12 upbm affinity estimate (log intensity, higher = more binding, comparable within an allelic series) | binding signal (NKX2-6): 11.4 upbm affinity estimate (log intensity, higher = more binding, comparable within an allelic series) | binding signal (NKX2-4 [7]): 12.7 upbm affinity estimate (log intensity, higher = more binding, comparable within an allelic series)

GTGAAGGA
binding signal (NKX2-4 [1]): 11.6 upbm affinity estimate (log intensity, higher = more binding, comparable within an allelic series) | binding signal (NKX2-4 [3]): 12 upbm affinity estimate (log intensity, higher = more binding, comparable within an allelic series) | binding signal (NKX2-4 [4]): 11.5 upbm affinity estimate (log intensity, higher = more binding, comparable within an allelic series) | binding signal (NKX2-4 [7]): 11.6 upbm affinity estimate (log intensity, higher = more binding, comparable within an allelic series)

AGCGGCCA
binding signal (NKX2-4 [1]): 9.69 upbm affinity estimate (log intensity, higher = more binding, comparable within an allelic series) | binding signal (NKX2-4 [3]): 9.47 upbm affinity estimate (log intensity, higher = more binding, comparable within an allelic series) | binding signal (NKX2-4 [4]): 9.64 upbm affinity estimate (log intensity, higher = more binding, comparable within an allelic series) | binding signal (PITX2): 8.04 upbm affinity estimate (log intensity, higher = more binding, comparable within an allelic series) | binding signal (NKX2-4 [7]): 9.57 upbm affinity estimate (log intensity, higher = more binding, comparable within an allelic series)

AACTCTTG
binding signal (NKX2-4 [1]): 11.7 upbm affinity estimate (log intensity, higher = more binding, comparable within an allelic series) | binding signal (NKX2-4 [3]): 11.8 upbm affinity estimate (log intensity, higher = more binding, comparable within an allelic series) | binding signal (NKX2-4 [4]): 11.6 upbm affinity estimate (log intensity, higher = more binding, comparable within an allelic series) | binding signal (NKX2-4 [7]): 12 upbm affinity estimate (log intensity, higher = more binding, comparable within an allelic series)

GCGTGCCC
binding signal (NKX2-4 [1]): 9.72 upbm affinity estimate (log intensity, higher = more binding, comparable within an allelic series) | binding signal (NKX2-4 [3]): 9.7 upbm affinity estimate (log intensity, higher = more binding, comparable within an allelic series) | binding signal (NKX2-4 [4]): 9.77 upbm affinity estimate (log intensity, higher = more binding, comparable within an allelic series) | binding signal (HOXA2 [11]): 7.23 upbm affinity estimate (log intensity, higher = more binding, comparable within an allelic series) | binding signal (HOXA2 [12]): 10.3 upbm affinity estimate (log intensity, higher = more binding, comparable within an allelic series) | binding signal (NKX2-4 [7]): 9.73 upbm affinity estimate (log intensity, higher = more binding, comparable within an allelic series) | binding signal (HOXA2 [13]): 10.3 upbm affinity estimate (log intensity, higher = more binding, comparable within an allelic series) | binding signal (HOXA2 [14]): 7.4 upbm affinity estimate (log intensity, higher = more binding, comparable within an allelic series)

GGTCCTCA
binding signal (NKX2-4 [1]): 11.5 upbm affinity estimate (log intensity, higher = more binding, comparable within an allelic series) | binding signal (NKX2-4 [3]): 11.9 upbm affinity estimate (log intensity, higher = more binding, comparable within an allelic series) | binding signal (NKX2-4 [4]): 11.5 upbm affinity estimate (log intensity, higher = more binding, comparable within an allelic series)

ACCCCTGG
binding signal (NKX2-4 [1]): 9.8 upbm affinity estimate (log intensity, higher = more binding, comparable within an allelic series) | binding signal (NKX2-4 [3]): 9.68 upbm affinity estimate (log intensity, higher = more binding, comparable within an allelic series) | binding signal (NKX2-4 [4]): 9.75 upbm affinity estimate (log intensity, higher = more binding, comparable within an allelic series) | binding signal (MSX2 [15]): 9.54 upbm affinity estimate (log intensity, higher = more binding, comparable within an allelic series) | binding signal (ALX1 [16]): 6.31 upbm affinity estimate (log intensity, higher = more binding, comparable within an allelic series) | binding signal (ALX1 [17]): 6.38 upbm affinity estimate (log intensity, higher = more binding, comparable within an allelic series) | binding signal (MSX2 [18]): 9.55 upbm affinity estimate (log intensity, higher = more binding, comparable within an allelic series) | binding signal (NKX2-4 [7]): 9.71 upbm affinity estimate (log intensity, higher = more binding, comparable within an allelic series) | binding signal (MSX2 [19]): 9.58 upbm affinity estimate (log intensity, higher = more binding, comparable within an allelic series) | binding signal (ALX1 [20]): 6.28 upbm affinity estimate (log intensity, higher = more binding, comparable within an allelic series)
